Test results published in the OligoGym collection.

molecular target: PRAMEF6; test: pooled miR-30 sensor sort-seq; sequence = guide strand; details: shRNA
Also: reference of the scale not given here.

| Sequence | sensor-assay potency score (higher = more potent) |
| --- | --- |
| TACAGCTCCACGCATAAGTTTT | -1.43 |
| TTTTGGAGGCAGCACAGCTTGA | -1.46 |
| TTAGTTATTGTGAGGACCTTTA | -0.654 |
| ATCAGCATCATAACTCTCCCGG | -0.511 |
| TATTGTGAGGACCTTTAACGAG | -1.02 |
| TTGGAGGCAGCACAGCTTGAGG | -1.39 |
| TTGGGTAAGCAGTGCATCCAGC | -0.474 |
| TCAGCATCATAACTCTCCCGGG | -0.662 |
| TTGGACAGTCCTGCACTGGTGT | -0.525 |

molecular target: PRB2; test: as above; details: shRNA

| Sequence | sensor-assay potency score (higher = more potent) |
| --- | --- |
| TTCGGGACTTGTTGTCTCCTTG | -0.146 |
| TCGGGACTTGTTGTCTCCTTGT | -0.96 |
| TTTGGGACTTGTTGTCTCCTTG | -0.1 |
| TTGGGACTTGTTGTCTCCTTGT | -0.258 |
| TGGCTTTCCTGCTATTAGGGAG | -0.778 |
| TTCGGGACTTGCTGCCTCCTTG | -0.944 |
| TTGAGGCTGGTTGCCTCCTTGT | -1.75 |
| AGGAGATCGAGAACTTCGGGAC | -1.14 |
